Screening data: PubChem, National Center for Advancing Translational Sciences (NCATS)
The list is not random: actives were taken first. Their share in the collection is about 2.4%.
Nrf2 ARE act = Nrf2 pathway activation; AREc32 ARE-luciferase reporter (MCF7-derived line), luminescence, 24 h; Potency, µM (series often up to 46.1 µM), without a hit: top-dose activation, most hits filed as activators; 410,000 tested, 0.31% active; AID 624171; further: % of control where 0% means no effect; nearly all actives have a fitted effect of over 65% in size
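Each well held 1000 AREc32 cells, which were incubated with compound for 24 hr at 37 deg C after overnight attachment, and ARE reporter activity was quantified by firefly luciferase luminescence.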
Nrf2 inh = Nrf2 pathway inhibition | Potency, µM (top dose mostly 46 µM), without a hit: at the highest dose activity change, negative = inhibition, hits mostly inhibitors | 360,000 tested, 2.1% active | A549 ARE-Fluc reporter, luciferase luminescence, 18-24 h; further: on the % scale 0 is the no-effect control and ±100 the full control effect; nearly all actives have a fitted effect of over 60% in size
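Concentration-response testing used A549 ARE_Fluc cells at 5000 cells/well. Following an 18-24 h compound incubation, viability was read by fluorescence (Ex 405/Em 525) and luciferase output by luminescence.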
PINK1 expr mod = modulators of PINK1 expression. 410,000 tested, 0.2% active. AID 624263. PINK1 immunofluorescence, high-content cytometry, 24 h. Potency, µM (top dose mostly 76.6 µM), for the others: top-dose activation (PINK1 increase), most hits filed as activators; active means well fitted activation curve with a large enough effect; inconclusive means small, poorly fitted or top-dose-only effect; cell line not stated here; further: % of control where 0% means no effect; nearly all actives have a fitted effect of over 65% in size
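Stable cell line treated 24 h with compounds at 5 concentrations (CCCP controls), then fixed and immunostained for PINK1 plus nuclear and cell stains; PINK1 immunofluorescence quantified by laser-scanning microplate cytometry.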
Epigenetic derep = derepresses silenced GFP reporter in murine cells | Potency, µM (series often up to 53.9 µM), inactives show top-dose GFP activation, hits mostly activators | 280,000 tested, 0.2% active | murine LDR cells, GFP reporter derepression, 30 h; further: % of control where 0% means no effect; nearly all actives have a fitted effect of over 60% in size
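GFP-positive cell count by laser-scanning cytometry (objects 20–120 um) after 30 h, 37 C compound exposure of murine LDR cells; reporter is CMV-GFP integrated at a silenced locus, inducible by HDAC or DNMT inhibitors.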
A549 tox = kills or reduces viability of A549 cells in Nrf2 counter-screen | A549 ARE-Fluc cells, CellTiter-Fluor viability, 18-24 h | Potency, µM (top dose mostly 46 µM), without a hit: top-dose activity change, negative = cytotoxicity, usual class: inhibitors | 390,000 tested, 0.16% active | AID 504648; further: on the % scale 0 is the no-effect control and ±100 the full control effect
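A549 ARE-Fluc cells in 5% FBS OPTI-MEM, 5000 cells/well, rested 2 h then exposed to compounds in concentration-response for 18-24 h at 37 °C. Viability by CellTiter-Fluor fluorescence (Ex 405/Em 525) after 30 min; luciferase luminescence (BugLite, 15 min, RT) read afterwards.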
Starred values were filed as active, the others as inactive; ? = inconclusive; . = no result given; [ ] = another dose, or the depositor's remark. Unless noted, the call rests on the fitted dose curve; in most records, active means well fitted curve in the direction sought with a large enough effect; inconclusive means small, poorly fitted or top-dose-only effect, or another doubt; inactive means no such curve, though single readings can be large; an effect the other way counts as inactive or inconclusive. Potency means the concentration at half of the fitted maximal effect.

SMILES | Nrf2 ARE act | Nrf2 inh | PINK1 expr mod | Epigenetic derep | A549 tox
C(#Cc1ccccc1)C[N+]1(CC#Cc2ccccc2)CCCCC1 | 0.4% | 11.6µM* | 0.3% | 0.0% | -18.5%
Cc1ccsc1C(=O)N(Cc1cc2ccc(F)cc2nc1N1CCC(O)CC1)CC1CCCO1 (stereo unspecified) | . | . | -0.6% | . | .
O=C(COc1ccc(Cl)cc1)Nc1ccc(C(=O)NCc2cccnc2)cc1 | -0.8% | 20.6µM* | 2.7% | 1.0% | -11.1%
CC(C(=O)O)C1CCC2C3CC=C4CC(O)CC[C@@]4(C)C3CC[C@]12C (stereo partly specified) | . | . | 1.6% | 1.1% | .
Cn1nnnc1Sc1ncnc2scc(-c3ccc(N)cc3)c12 | . | 11.3% | . | . | 0.6%
COc1ccccc1Oc1ccc2c(c1)C(=O)N(c1cccc3ncccc13)C2=O | 2.4% | 16.4µM* | -0.1% | 0.0% | -7.7%
C=C(C)C(=O)/C=C/c1ccc(C(F)(F)F)cc1 | . | . | . | -0.3% | .
CCc1cc2c(=O)n(Cc3ccco3)c(SCC(=O)N3CCCc4ccccc43)nc2s1 | 6.3% | 25.9µM* | -1.0% | 0.0% | -28.1%
Cc1c(C(=S)Nc2ccccc2)cnn1-c1ccc([N+](=O)[O-])cc1 | -0.8%[9.22 µM] | 23.1µM* | 1.8% | 1.1% | -3.4%
Cc1cc2c(s1)c1cnn(Cc3ccc(Cl)c(F)c3)c(=O)c1n2C | . | -6.1% | . | . | -0.2%
Cn1cccc1/C=C1\Cc2ccccc2C1=O | 11.2µM* | 21.9% | 3.3% | 4.6% | -3.6%
CC(=O)c1ccccc1-c1ccc2c(c1)CC(CNC(=O)Cc1c[nH]c3ccccc13)O2 (stereo unspecified) | . | . | -0.5% | . | .
COc1ccc2oc(=O)c(-c3nc4ccc(C)cc4[nH]3)cc2c1 | 13.9% | . | 4.5% | 11.2µM* | 2.8%
Cc1cccc(-c2nnc(-c3ccccc3)o2)c1 | 11.2µM* | . | 1.7% | 0.0% | 15.9%
CCOC(=O)CNC(=O)C1CCCCC1 | . | ? | -0.6% | . | 6.3%
CN(C(=O)COc1ccccc1C(=O)NCCOc1ccccc1)c1ccccc1 | -2.5% | 14.6µM* | -0.6% | 0.1% | ?
CCCCN1C(=O)/C(=C/C=C2\SCCN2C)SC1=S | 2.4% | ? | 10.0% | 17.8µM* | ?
C[n+]1ccc(/C=C/c2ccc(C=S)cc2)c2ccccc21 | . | . | 44.7µM* | . | .
Cc1oc2ccc(O)c(CN(C)Cc3ccccc3)c2c1C(=O)Nc1cccc(C(F)(F)F)c1 | -2.0% | ? | ? | -1.9% | 0.3%
Cc1ccc(/C=C2\SC(=S)N(CCCC(=O)Nc3ccccc3C(=O)O)C2=O)cc1 | -1.9% | 14.6µM* | 0.6% | . | 2.1%
COc1cc(=O)n2c(c1C(=O)N(C)Cc1nccs1)CCN(Cc1ccc(F)c(F)c1)CC2 | . | . | -0.8% | . | .
C/C=C(\C)C(=O)OC1[C@H](OC(C)=O)C2(CO)C(CC1(C)C)C1=CCC3C4(C)CCC(O[C@@H]5O[C@H](C(=O)O)[C@@H](O[C@@H]6O[C@H](CO)[C@@H](O)[C@H](O)[C@H]6O)[C@H](O)[C@H]5O[C@H]5O[C@H](CO)[C@@H](O)[C@H](O)[C@H]5O)[C@](C)(CO)C4CCC3(C)[C@]1(C)C[C@H]2O (stereo partly specified) | -3.2% | 18.4µM* | -0.3% | . | ?
O=[N+]([O-])c1ccc(NC(=S)NCCc2ccccc2)cc1 | 3.2% | ? | ? | -0.9% | ?
S=C(NCCCNc1ccc(Br)cn1)NCCCc1cnc[nH]1 | . | -9.9% | . | . | -0.5%
O=C(CCN1CCOCC1)c1ccc2c(c1)OCCO2 | ? | -6.0% | -1.2% | 1.0% | -1.6%
COc1cc(OC)cc(C(=O)NCC2Cc3cccc(-c4nc(C)cnc4C)c3O2)c1 (stereo unspecified) | . | . | -0.1% | . | .
Cc1ccc(OCc2ccc(C(=O)NCc3cccnc3)cc2)cc1C | 3.3% | 23.1µM* | -1.0% | -0.6%[10.1 µM] | -18.2%
CCc1ccc(NC(=O)c2sc3nc(C)c(Cl)c(C)c3c2N)cc1 | -0.7% | 3.66µM* | -0.7% | 4.3% | 2.7%
